The nature of the experiment: JC-1 mitochondrial potential readout, lung cancer cells – cell-based, A549, JC-1 fluorescence, basal, 24 h, 100 nL, profiling panel (AID 1138).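 Note: A549 lung adenocarcinoma cells under basal conditions with no added stimulus; test concentration not given here.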 As to conditions: higher = more signal.
In turn, `C=C[C@@H](COC(C)=O)N(Cc1ccc([N+](=O)[O-])cc1)S(=O)(=O)c1ccc(Br)cc1` came in with a z-score of 1.6.

As for `O=C1O[C@@H](c2ccccc2)[C@@H](c2ccccc2)N2[C@@H](c3ccc(O)cc3)[C@]3(C(=O)Nc4ccc(C#CC5(O)CCCCCC5)cc43)[C@@H](C(=O)N3CCCCCCC3)[C@H]12`, the z-score was -0.15.

`COC(=O)C[C@@H]1C[C@H](C)[C@]2(O1)C(=O)N(Cc1ccccc1)c1ccc(NC(C)=O)cc12` displayed a z-score of -1.05.

Turning to `CC(C)(C)N1CC=CC23O[C@@H]4C=CCOC(=O)[C@@H]4[C@H]2C(=O)N(CCCCCO)[C@@H]3C1=O` (stereo partly specified), the z-score is -0.879.

Consider `C=CCN1C(=O)[C@]2(O[C@H](CCO)[C@@H]([Si](C)(C)c3ccc(OC)cc3)[C@@H]2C)c2cc(NC(=O)[C@H](C)O)ccc21`, for which the z-score worked out at 0.388.

For the molecule `C=CC(=C)C1=CCO[C@@H]1[C@H]1CCCN1S(=O)(=O)c1ccccc1[N+](=O)[O-]`, the z-score is -0.295.

As to `COc1ccc(NN2C(C(O)c3ccc(OC)c(OCc4ccccc4)c3)C=CC3C(=O)N(C4CCCCC4)C(=O)C32)cc1` (stereo unspecified), the z-score turned out to be 0.492.

On to `[N-]=[N+]=NCc1ccccc1[C@@H]1OC(c2ccc(OCCCO)cc2)=N[C@]1(Cc1ccccc1)C(=O)N1CCCCC1`, for which the z-score is 2.06.

With `CC(C)(C)N1CC=CC23O[C@@H]4/C=C\CCCOC(=O)C4[C@H]2C(=O)N(CCO)[C@@H]3C1=O` (stereo partly specified), the z-score is -0.913.

For `O=C1O[C@H](c2ccccc2)[C@H](c2ccccc2)N2[C@H]1[C@@H](C(=O)O)[C@]1(C(=O)Nc3ccc(C#CC4=CCCCC4)cc31)[C@H]2c1ccc(OCCO)cc1`, the z-score was -2.57.

As to `COC(=O)C[C@H]1O[C@]2(C(=O)N(Cc3ccccc3)c3ccc(NC(C)=O)cc32)[C@@H](C)[C@@H]1[Si](C)(C)c1ccc(OC)cc1`, the z-score was -0.922.

Turning to `CC(C)CNC(=O)[C@@H]1c2ccccc2C(=O)N(Cc2cc(C(F)(F)F)cc(C(F)(F)F)c2)[C@H]1c1ccc(CO)cc1`, the z-score is 0.157.

`COc1ccccc1CN1C(=O)c2ccccc2[C@@H](C(=O)NCCN2CCOCC2)[C@@H]1c1ccc(CO)cc1` yielded a z-score of 0.708.

`NCCCCCCNC(=O)[C@H]1C[C@H]2C(=O)NCC(=O)N2[C@H]1c1cccc(OCCO)c1` yielded a z-score of 1.85.

As to `COCCOC(=O)N1C(=O)[C@@]2(c3ccccc31)[C@H](C(=O)NC[C@H](O)c1ccccc1)[C@H]1C(=O)O[C@H](c3ccccc3)[C@H](c3ccccc3)N1[C@@H]2c1ccc(OCCO)cc1`, the z-score was -0.542.

Regarding `CC(C)N1CC=CC23O[C@@H]4C=CCOC(=O)[C@@H]4[C@H]2C(=O)N(CCO)[C@@H]3C1=O` (stereo partly specified), the z-score was -0.346.

For `COC(=O)[C@@]1(Cc2ccccc2)[C@H]2c3cc(C(=O)N4CCCC4)n(C)c3C[C@H]2CN1C(=O)c1ccccc1`, the z-score turned out to be 0.244.

`O=C1[C@]2(CO)C=C(Br)[C@@H](C[C@@H]2c2ccccc2)[C@@]12CO2` came in with a z-score of 0.116.

In turn, `CCCCC(O)C1C=CC2C(=O)N(C3CCCCC3)C(=O)C2N1Nc1ccc(OC)cc1` (stereo unspecified) had a z-score of 0.191.

Regarding `COc1ccc(C(O)C2C=CC3C(=O)N(c4ccccc4)C(=O)C3N2Nc2ccc([N+](=O)[O-])cc2)cc1OCc1ccccc1` (stereo unspecified), the z-score is 0.41.

For the molecule `Cc1ccc(S[C@]2(C(=O)NCc3ccccc3)CC(=O)N(Cc3ccccc3)[C@@H]2c2ccc(CO)cc2)cc1`, the z-score was determined as 0.561.

On to `C=C(COC)/C(=C/C[C@H](OC(=O)c1ccncc1)c1cccc(OCCO)c1)c1cc(C(=O)OC)ccc1OC`, for which the z-score was found to be 1.48.

For `COC(=O)[C@@]1(Cc2ccccc2)[C@H]2c3cc(C(=O)N(C)C)n(Cc4cc(C)n(C)n4)c3C[C@H]2CN1C(=O)c1ccccc1`, the z-score was -0.127.

In the case of `COC(=O)[C@@]1(Cc2ccccc2N=[N+]=[N-])COC(c2ccc(OCCCO)cc2)=N1`, the z-score came to 0.719.

For the molecule `CN1CCC(CCCO)=CC1c1ccc(CN2CCCC2)cc1` (stereo unspecified), the z-score turned out to be 0.0421.

For the molecule `CC(=CC1CCCCC1)[C@@H](NC(=O)c1ccc(C(F)(F)F)cc1)c1ccc(-c2ccccc2)cc1`, the z-score was -0.269.

The values above are taken from PubChem BioAssay.
